Test results from PubChem BioAssay AID372 (MTDP, 2006).
Out of some 100,000 compounds screened, about 770 (0.77%) were called active. No stated cut-off is given here; in the data, active means inhibition above about 50%; inactive means the rest. Only a selection was taken, and actives are over-represented in it overall.

target: Gag-Pol polyprotein (Human immunodeficiency virus type 1 group M subtype B (isolate HXB2)) (UniProt P04585); experiment: RNase H inhibition, HIV 1 Gag Pol polyprotein, FRET biochemical assay, screening (AID 372); conditions: HIV-1 RT RNase H, FRET RNA/DNA substrate fluorescence; at 10 µM; active compounds read high

Question: `CCOc1ccc(/C=C2\C(=O)NC(=O)N(c3cc(C(F)(F)F)ccc3Cl)C2=O)cc1OC` was tested. Which inhibition did it give?
Answer: 11% (inactive)

Question: Which inhibition does the source give for `COc1ccc(N=C(C)c2cc(Cl)ccc2O)cc1` here?
Answer: 31% (inactive)

Question: How did the inhibition turn out when `CC(=O)C1C(=O)C=C(c2cccs2)CC1c1ccccc1` (configuration not stated) was run?
Answer: 0% (inactive)

Question: How did the inhibition turn out when `COc1cc(/C=C2\SC(=Nc3ccc(C)c(Cl)c3)NC2=O)cc(OC)c1OC` was run?
Answer: 21% (inactive)

Question: For `O=C1NC(=O)N(c2ccc3c(c2)OCO3)C(=O)/C1=C/c1ccc(-c2cccc(Cl)c2)o1`, which inhibition is on record?
Answer: 53% (active)

Question: With `O=C(O)c1cccc(N2C(=O)c3cccnc3C2=O)c1` as the molecule, how does the inhibition read?
Answer: 0% (inactive)

Question: Which inhibition does the source give for `O=C(Nc1ccc(NC(=O)c2cccc3ccccc23)cc1)c1ccccc1` here?
Answer: 6% (inactive)

Question: With `CCOc1ccccc1N1COc2ccc3ccccc3c2C1` as the molecule, how does the inhibition read?
Answer: 14% (inactive)

Question: Which inhibition does the source give for `O=[N+]([O-])c1ccc(N/N=C/c2ccc(Cl)c([N+](=O)[O-])c2)cc1` here?
Answer: 8% (inactive)

Question: `O=C(COc1ccc([N+](=O)[O-])cc1)Nc1ccc2oc(-c3ccc(Br)cc3)nc2c1` was tested. Which inhibition did it give?
Answer: 14% (inactive)

Question: Which inhibition does the source give for `CCOC(=O)C1=C(O)/C(=C/c2ccc(Br)cc2)SC1=Nc1ccccc1` here?
Answer: 5% (inactive)

Question: How did the inhibition turn out when `CCOC(=O)C1=C(C)N=c2s/c(=C\c3ccc(-c4ccc(Cl)cc4)o3)c(=O)n2C1c1ccc(OC)c(OC)c1` (configuration not stated) was run?
Answer: 13% (inactive)

Question: Which inhibition does the source give for `O=C1NC(=O)/C(=C\c2ccc(Cl)cc2Cl)S1` here?
Answer: 16% (inactive)

Question: With `O=C(Nc1ccc2oc(-c3ccc(F)cc3)nc2c1)c1ccc(Cl)c([N+](=O)[O-])c1` as the molecule, how does the inhibition read?
Answer: 11% (inactive)

Question: With `CCOc1ccc(N(CC(=O)Nc2c(C)cccc2C)S(C)(=O)=O)cc1` as the molecule, how does the inhibition read?
Answer: 18% (inactive)

Question: `Cc1cc(N2Cc3ccccc3C2)ccc1/C=C1\C(=O)NC(=O)N(Cc2ccco2)C1=O` was tested. Which inhibition did it give?
Answer: 42% (inactive)

Question: With `O=[N+]([O-])c1ccccc1S(=O)(=O)Nc1ccc(S(=O)(=O)N2CCOCC2)cc1` as the molecule, how does the inhibition read?
Answer: 51% (active)

Question: `COc1ccc(N2C(=O)/C(=C/c3ccc(-c4ccc([N+](=O)[O-])cc4Cl)o3)SC2=S)cc1` was tested. Which inhibition did it give?
Answer: 18% (inactive)

Question: With `COc1ccc(C)cc1NC(=O)C(=O)NCc1ccncc1` as the molecule, how does the inhibition read?
Answer: 55% (active)

Question: How did the inhibition turn out when `COc1nc(S(=O)(=O)c2ccc(C)cc2)c(Cl)s1` was run?
Answer: 0% (inactive)

Question: How did the inhibition turn out when `Cn1c(-c2ccc(-c3nc4cnccc4n3C)cc2)nc2cnccc21` was run?
Answer: 70% (active)

Question: `COc1ccc(C(=O)Nc2ccc(/C=C/C(=O)c3ccccc3)cc2)cc1` was tested. Which inhibition did it give?
Answer: 8% (inactive)

Question: How did the inhibition turn out when `CCN(CC)c1ccc(C(=O)Nc2cc(Cl)cc(Cl)c2)cc1` was run?
Answer: 20% (inactive)

Question: For `COc1ccc(-c2n[nH]c(=S)n2/N=C/c2ccccc2Br)cc1`, which inhibition is on record?
Answer: 12% (inactive)

Question: `O=C(Nc1nc2ccc3ccccc3c2s1)c1ccc(C(=O)c2ccccc2)cc1` was tested. Which inhibition did it give?
Answer: 18% (inactive)

Question: For `O=C(Nc1ccc(Cl)cc1)c1ccccc1C(=O)c1ccc(Cl)cc1`, which inhibition is on record?
Answer: 18% (inactive)

Question: `CC1=NN(c2cccc(Cl)c2)C(=O)/C1=C/c1ccc(-c2ccccc2[N+](=O)[O-])o1` was tested. Which inhibition did it give?
Answer: 1% (inactive)

Question: For `CN1C(=O)C(=Cc2ccco2)C(=O)N(C)C1=S`, which inhibition is on record?
Answer: 61% (active)

Question: Which inhibition does the source give for `Cc1ccc(S(=O)(=O)/N=C2/C=C(Br)C(=O)c3ccccc32)cc1` here?
Answer: 32% (inactive)

Question: `Clc1ccc(Oc2sc(Nc3cccc(Cl)c3)nc2-c2ccccc2)cc1` was tested. Which inhibition did it give?
Answer: 21% (inactive)

Question: `CCOc1ccc(C(=O)Nc2cccc(NC(=O)c3ccccc3Cl)c2)cc1` was tested. Which inhibition did it give?
Answer: 8% (inactive)

Question: How did the inhibition turn out when `COc1cc(C(=O)Nc2ccc(NC(=O)c3ccccc3)cc2)cc(OC)c1OC` was run?
Answer: 10% (inactive)

Question: Which inhibition does the source give for `CCc1ccc2oc(-c3ccc(NC(=S)NC(=O)c4cccc(F)c4)cc3)nc2c1` here?
Answer: 59% (active)

Question: For `O=C1NC(=O)C(=Cc2cccn2-c2ccc(Cl)cc2)C(=O)N1`, which inhibition is on record?
Answer: 57% (active)

Question: How did the inhibition turn out when `COc1cccc(/C=C2/SC(=O)N(CNc3ccc(I)cc3)C2=O)c1` was run?
Answer: 51% (active)

Question: For `Cc1ccccc1NC(=O)c1c(NC(=O)c2ccco2)sc2c1CCC(C)C2` (configuration not stated), which inhibition is on record?
Answer: 51% (active)

Question: `O=[N+]([O-])c1ccc(Cl)cc1NC(c1ccccc1)c1ccccc1` was tested. Which inhibition did it give?
Answer: 12% (inactive)

Question: With `CN(c1ccc(C(=O)N2CCCC2)cc1)S(=O)(=O)c1ccccc1` as the molecule, how does the inhibition read?
Answer: 5% (inactive)

Question: Which inhibition does the source give for `N#Cc1c(N2CCCCC2)ncc2cc3ccccc3nc12` here?
Answer: 0% (inactive)

Question: For `CCC(=O)Nc1cc(-c2nc3cc(Cl)ccc3o2)ccc1C`, which inhibition is on record?
Answer: 0% (inactive)

Question: With `CC1=CC(=O)C=C/C1=N\S(=O)(=O)c1ccc(C)cc1` as the molecule, how does the inhibition read?
Answer: 32% (inactive)

Question: `CCOC(=O)C1=C(c2ccccc2)OC(N)=C(C#N)C1c1cccs1` (configuration not stated) was tested. Which inhibition did it give?
Answer: 15% (inactive)

Question: With `c1ccc(CN2CCN(Cc3ccncc3)CC2)nc1` as the molecule, how does the inhibition read?
Answer: 3% (inactive)

Question: `Cc1ccc(NC(=O)c2ccc3c(c2)C(=O)N(c2ccc([N+](=O)[O-])cc2)C3=O)cc1` was tested. Which inhibition did it give?
Answer: 17% (inactive)

Question: Which inhibition does the source give for `COc1ccc(C(=O)Nc2cccc(-c3nc4cc(C)ccc4o3)c2)cc1[N+](=O)[O-]` here?
Answer: 1% (inactive)

Question: With `CCCCCC/C(=N\NC(=O)c1ccncc1)c1ccccc1` as the molecule, how does the inhibition read?
Answer: 5% (inactive)

Question: `CCOC(=O)C(=Cc1cc(OC)c(O)c([N+](=O)[O-])c1)C(=O)OCC` was tested. Which inhibition did it give?
Answer: 5% (inactive)

Question: For `CC1=NN(c2ccc(S(N)(=O)=O)cc2)C(=O)/C1=C\c1ccc(-c2ccc(Cl)c(C(=O)OC(C)C)c2)o1`, which inhibition is on record?
Answer: 59% (active)

Question: `COc1ccc(N(CC(=O)NCCSCc2ccccc2Cl)S(C)(=O)=O)cc1` was tested. Which inhibition did it give?
Answer: 22% (inactive)

Question: Which inhibition does the source give for `Cc1cccc2c(N=NC(=O)COc3cccc(Br)c3)c(O)n(C)c12` here?
Answer: 20% (inactive)

Question: For `Cc1ccc2nc(-c3ccc(NC(=S)NC(=O)c4ccccc4)cc3)oc2c1`, which inhibition is on record?
Answer: 58% (active)

Question: For `O=C(COc1ccc(Br)cc1Cl)Nc1cc(Cl)ccc1Cl`, which inhibition is on record?
Answer: 8% (inactive)

Question: With `Cc1cc(C)n(S(=O)(=O)c2ccc(Cl)c(Cl)c2Cl)n1` as the molecule, how does the inhibition read?
Answer: 23% (inactive)

Question: `O=C(O)c1cc(Br)ccc1N=Cc1ccc2c(c1)OCO2` was tested. Which inhibition did it give?
Answer: 8% (inactive)

Question: Which inhibition does the source give for `COc1ccc(/C=C2/SC(=S)N(C)C2=O)cc1O` here?
Answer: 43% (inactive)

Question: `CCC(c1ccccc1)c1nnc(NC(=O)Nc2ccc(Cl)cc2Cl)s1` (configuration not stated) was tested. Which inhibition did it give?
Answer: 12% (inactive)

Question: For `COc1cccc(/C=N/NC(=O)c2ccccc2O)c1`, which inhibition is on record?
Answer: 11% (inactive)
